About 83,000 compounds went through this panel and 20% of them were active in at least one assay; those are over-represented in the sample as a whole.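 Negative percent growth values reflect cell death: -40 means 40% of the cells present at the start died, and -100 means all died.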
Assays:
Assay in all cases: NCI-60 one-dose screen, 48 h (100 = growth as untreated, 0 = no growth, -100 = all killed); active means growth percent below 10; inactive means the rest
[1] = test system: NCI-H23 lung; conditions: 10 µM unless noted
[2] = test system: NCI-H226 lung; conditions: 10 µM unless noted
[3] = test system: NCI-H322M lung; conditions: 10 µM unless noted
[4] = test system: HOP-62 NSCLC; conditions: 10 µM unless noted
[5] = test system: NCI-H460 lung; conditions: 10 µM unless noted
[6] = test system: 786-0 renal; conditions: 10 µM unless noted
[7] = test system: MDA-MB-231 breast; conditions: 10 µM unless noted
[8] = test system: SF-268 CNS; conditions: 10 µM unless noted
[9] = test system: SF-539 CNS; conditions: 10 µM unless noted
[10] = test system: M14 melanoma; conditions: 10 µM unless noted
[11] = test system: HCT-15 colon; conditions: 10 µM
[12] = test system: U251 CNS; conditions: 10 µM unless noted
[13] = test system: UACC-62 melanoma; conditions: 10 µM unless noted
[14] = test system: SK-MEL-28 melanoma; conditions: 10 µM unless noted
[15] = test system: UO-31 renal; conditions: 10 µM unless noted
[16] = test system: OVCAR-5 ovarian; conditions: 10 µM unless noted
[17] = test system: MDA-MB-435 melanoma; conditions: 10 µM unless noted
[18] = test system: SW-620 colon; conditions: 10 µM unless noted
[19] = test system: MCF7 breast; conditions: 10 µM unless noted
[20] = test system: KM12 colon; conditions: 10 µM unless noted

Measured: growth

COc1ccc(C(c2ccc(OC)cc2)C(Cl)(Cl)Cl)cc1
inactive: [1] 81.9% | [2] 96.9% | [3] 106% | [4] 83.1% | [5] 91.8% | [6] 74.4% | [7] 93% | [8] 88.6% | [9] 79.5% | [10] 84.5% | [11] 91.8% | [12] 90.4% | [13] 84.7% | [14] 103% | [15] 53.4% | [16] 91.9% | [17] 72.4% | [18] 89.4% | [19] 92.6% | [20] 83.8%

Nc1cccc2c1Oc1ccccc1O2
inactive: [1] 105% | [2] 86.2% | [3] 102% | [4] 102% | [5] 190% | [6] 99.2% | [7] 93.1% | [8] 176% | [9] 112% | [10] 108% | [11] 102% | [12] 99.6% | [13] 88.1% | [14] 124% | [15] 201% | [16] 98.3% | [17] 105% | [18] 107% | [19] 137% | [20] 114%

COC(=O)C(=[N+]=[N-])C(=O)OC
inactive: [1] 98.1% | [2] 99.2% | [3] 103% | [4] 103% | [5] 106% | [6] 98.3% | [7] 113% | [8] 106% | [9] 103% | [10] 103% | [11] 105% | [12] 104% | [13] 95.3% | [14] 105% | [15] 88.3% | [16] 107% | [17] 100% | [18] 100% | [19] 88.3% | [20] 110%

O=C(O)c1cccc(CCl)c1
inactive: [1] 108% | [2] 104% | [3] 107% | [4] 108% | [5] 103% | [6] 101% | [7] 113% | [8] 102% | [9] 94.3% | [10] 95.8% | [11] 93% | [12] 96.7% | [13] 108% | [14] 110% | [15] 90.3% | [16] 102% | [17] 104% | [18] 110% | [19] 98.4% | [20] 96.3%

Oc1ccc2c3c1O[C@H]1c4[nH]c5ccccc5c4C[C@@]4(O)C(C2)N(CC2CC2)CC[C@]314
inactive: [1] 90.9% | [2] 94.4% | [3] 94.3% | [4] 95.9% | [5] 107% | [6] 95.2% | [7] 101% | [8] 93.2% | [9] 103% | [10] 98.6% | [11] 99.7% | [12] 90.2% | [13] 102% | [14] 105% | [15] 69.9% | [16] 106% | [17] 100% | [18] 99.9% | [19] 99.7% | [20] 90.7%

CCOC(=O)/C(C#N)=C/c1ccc(N(CCCl)CCCl)cc1
inactive: [1] 94.9% | [2] 72.2% | [3] 110% | [4] 81.7% | [5] 41.4% | [6] 84.1% | [7] 90.8% | [8] 77.5% | [9] 84.9% | [10] 105% | [11] 91.1% | [12] 92% | [13] 66.5% | [14] 99% | [15] 79.3% | [16] 106% | [17] 94.4% | [18] 87.3% | [19] 71.9% | [20] 106%

COc1cc(C2(C#N)CCN(C)CC2)cc(OC)c1OC
inactive: [1] 104% | [2] 110% | [3] 129% | [4] 103% | [5] 102% | [6] 102% | [7] 98.8% | [8] 90.9% | [9] 111% | [10] 90.9% | [11] 97.2% | [12] 101% | [13] 94.3% | [14] 106% | [15] 79.8% | [16] 97.5% | [17] 103% | [18] 97.3% | [19] 95.7% | [20] 100%

O=C1NC2(CCNCC2)Nc2ccccc21
inactive: [1] 100% | [2] 97.7% | [3] 109% | [4] 96.6% | [5] 110% | [6] 107% | [7] 120% | [8] 106% | [9] 114% | [10] 100% | [11] 113% | [12] 91.2% | [13] 96.1% | [14] 116% | [15] 89.4% | [16] 115% | [17] 104% | [18] 102% | [19] 107% | [20] 105%

Source: PubChem BioAssay (NCI)
